High-throughput results as filed in PubChem BioAssay.
Sampled rows, rich in hits. Any-hit rate of the full collection: about 1.6%.
NSD2 HMT inh: NSD2 (human) methyltransferase inhibition | 0.54% of 310,000 active | NSD2 peptide methylation, AlphaScreen, 120 min | inhibition, % at 12.5 µM; in the data active means inhibition above about 50%
Efflux pump inh: blocks antifungal efflux pumps in multiplex yeast assay | AID 485275 | S. cerevisiae Candida pump triplex, Nile Red efflux | 0.44% of 330,000 active | inhibition, % at 10 µM;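 active means plate passing quality check with inhibition over a set limit, or well fluorescence over plate mean plus 4 SD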;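 further: Nile Red retained in pooled yeast measured as flow cytometry median fluorescence; 0% = buffer negative control and 100% = Enniatin B positive control; higher means more Nile Red kept so more efflux inhibition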
NPR1 activator: GC-A (human) enzyme activation; HEK293 GC-A cells, cGMP TR-FRET, EC30 ANP; 0% at EC30 ANP, 100% saturating ANP; P16066; 0.14% of 370,000 active; activation, % at 10 µM; AID 1671463; in the data active means activation above about 40%
Rce1 inhib: inhibitors of yeast Ras-converting enzyme; calls only; 0.27% of 290,000 active; yeast membranes, quenched prenylated peptide cleavage fluorescence; AID 2563; Q03530;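 active means fall in fluorescence gain of 50% or more versus controls, with final raw signal at or below 3038400; inconclusive means same 50% fall but final raw signal above 3038400; inactive means fall in fluorescence gain under 50%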;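 further: plate controls were neutral control wells for no effect and wells lacking membranes for full effect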
NPR2 activator: GC-B (human) receptor activation; P20594; HEK293-GC-B cells, CNP EC30, cGMP TR-FRET; 0% at EC30 CNP, 100% saturating CNP; activation, % at 10 µM; 0.11% of 370,000 active;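 active means activation at 10 µM reaching about 35% in either raw or pattern-adjusted values, limit read from the data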
Target sequence (P20594 whole entry, looked up): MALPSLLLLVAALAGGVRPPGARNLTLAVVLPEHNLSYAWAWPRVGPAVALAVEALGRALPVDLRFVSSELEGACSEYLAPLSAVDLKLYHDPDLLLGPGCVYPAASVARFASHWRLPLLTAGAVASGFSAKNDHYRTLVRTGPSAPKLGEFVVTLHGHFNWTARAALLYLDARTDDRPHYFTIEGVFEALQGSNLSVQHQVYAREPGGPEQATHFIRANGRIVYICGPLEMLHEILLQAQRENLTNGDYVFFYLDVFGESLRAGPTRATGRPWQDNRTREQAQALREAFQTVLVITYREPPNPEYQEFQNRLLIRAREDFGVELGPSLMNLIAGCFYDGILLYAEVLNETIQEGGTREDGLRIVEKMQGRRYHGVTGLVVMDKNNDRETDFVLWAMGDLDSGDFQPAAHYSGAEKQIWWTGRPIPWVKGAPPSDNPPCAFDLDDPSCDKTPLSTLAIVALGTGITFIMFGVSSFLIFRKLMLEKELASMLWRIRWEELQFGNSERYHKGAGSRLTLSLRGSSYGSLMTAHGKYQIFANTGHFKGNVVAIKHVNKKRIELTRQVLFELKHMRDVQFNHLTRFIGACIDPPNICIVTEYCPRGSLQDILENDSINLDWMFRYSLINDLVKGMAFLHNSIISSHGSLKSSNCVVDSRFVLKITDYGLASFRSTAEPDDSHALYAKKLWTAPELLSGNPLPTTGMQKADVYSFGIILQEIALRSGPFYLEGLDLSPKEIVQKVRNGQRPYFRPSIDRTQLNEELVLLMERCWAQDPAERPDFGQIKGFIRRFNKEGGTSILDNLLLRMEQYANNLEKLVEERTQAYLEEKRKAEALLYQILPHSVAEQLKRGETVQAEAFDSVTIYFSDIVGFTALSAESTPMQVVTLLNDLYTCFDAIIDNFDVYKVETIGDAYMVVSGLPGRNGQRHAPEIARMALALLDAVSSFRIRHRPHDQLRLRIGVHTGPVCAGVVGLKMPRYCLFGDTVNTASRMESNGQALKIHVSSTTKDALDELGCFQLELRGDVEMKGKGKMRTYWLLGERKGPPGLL
V-ATPase pH: regulators of yeast V-ATPase proton transport; AID 504577; S. cerevisiae, pHLuorin cytosolic pH fluorescence; response, % at 10 µM; 0.37% of 350,000 active; in the data active means response mostly above about 7.3%, no sharp cut-off; inactive means mostly below about 5.4%; further: actives read high
AlphaScreen art: AlphaScreen assay artifact in NSD2 counter-screen | AlphaScreen artifact counterscreen, preloaded methylated H4 peptide | shares compounds with NSD2 HMT inh | AC35, µM (doses to about 10 µM), for the others: top-dose activity change, negative = signal loss | 9.4% of 1,500 active; call rule not given here
* = called active by the depositor.

`Cc1nc2c(=O)[nH]c(=S)[nH]c2[nH]c1=O` gave NSD2 HMT inh 84*, NPR1 activator -5, NPR2 activator -9, V-ATPase pH -6 and AlphaScreen art -2%.
O=C(Nc1ccccc1C(F)(F)F)OCCN1C(=O)CCC12CCC(c1ccccc1)CC2 (stereo not given) was read as NPR1 activator -18 and NPR2 activator -21.
`CNC(=O)N(O)C1N(/N=C/c2ccccc2O)C(=S)SC1(C)C` (stereo not given) gave NSD2 HMT inh -3, Efflux pump inh 0, NPR1 activator -1, Rce1 inhib inactive, NPR2 activator -2 and V-ATPase pH -5.
For COCCCNC(=O)C[C@H]1C[C@@]2(C(=O)OC)C(=C[C@H](C(C)C)O[C@@H]2C2CC2)N(CCC2=CCCCC2)C1=O the results were NPR1 activator -3 and NPR2 activator -4.
Screening COC(=O)c1ccccc1NC1=C/C(=N\S(=O)(=O)c2cccs2)c2ccccc2C1=O returned NSD2 HMT inh 10, Efflux pump inh 0, NPR1 activator -2, Rce1 inhib inactive, NPR2 activator 8 and V-ATPase pH -3.
Screening Cc1ccc2cccc(OCc3ccc(Br)cc3)c2n1 returned NSD2 HMT inh 51*, Efflux pump inh 0, NPR1 activator -9, Rce1 inhib inactive, NPR2 activator -3, V-ATPase pH 3 and AlphaScreen art -6%.
Screening CC1CC(C)CN(S(=O)(=O)c2ccc(C(=O)OCC(=O)NCCN3C(=O)CSC3=O)cc2)C1 (stereo not given) returned NSD2 HMT inh 2, Efflux pump inh 0, NPR1 activator 0, Rce1 inhib inactive, NPR2 activator 2 and V-ATPase pH -2.
CC(C)CNC(=O)C1CSCCS(=O)(=O)N1Cc1ccc(F)cc1 (stereo not given) was read as NPR1 activator 2 and NPR2 activator -1.
For Cn1cc(Br)c(C(=O)NNC(=O)Cc2ccc(Cl)cc2)n1 the results were NSD2 HMT inh -1, Efflux pump inh 0, NPR1 activator 2, Rce1 inhib inactive, NPR2 activator 0 and V-ATPase pH 1.
Cc1c(C(=O)NC(C)C)oc2c1-c1[nH]ncc1CC2 was read as NSD2 HMT inh 55*, Efflux pump inh 0, NPR1 activator -1, Rce1 inhib inactive, NPR2 activator 7 and AlphaScreen art -5%.
For Cc1cc(SCC(=O)c2ccc(O)c(O)c2)nc2ccccc12 the results were NSD2 HMT inh 67*, Efflux pump inh 0, NPR1 activator -4, NPR2 activator -4, V-ATPase pH 5 and AlphaScreen art -18%.
For CCCCn1c(NC(=O)c2ccccc2Cl)c(C#N)c2nc3ccccc3nc21 the results were NSD2 HMT inh 114*, Efflux pump inh 0, Rce1 inhib inactive, V-ATPase pH -5 and AlphaScreen art 4%.
CCN(CC)C(=O)CC[C@@H]1CC[C@]2(CCCN(Cc3ccncc3)C2)O1 was read as NPR1 activator 0 and NPR2 activator -1.
Screening Cc1cc(C)nc(NS(=O)(=O)c2ccc(NC(=O)c3ccccc3Br)cc2)n1 returned NSD2 HMT inh 65*, NPR1 activator 2, NPR2 activator 1 and AlphaScreen art 1%.
For O=C(Nc1ccc(S(=O)(=O)N2CCCCC2)cc1)C1CC(=O)N(Cc2ccccc2)C1 (stereo not given) the results were NSD2 HMT inh 1, Efflux pump inh 0, NPR1 activator -2, Rce1 inhib inactive, NPR2 activator 0 and V-ATPase pH 2.
`COc1cc2c(cc1NC(=O)CSc1nnc(COc3ccccc3)n1Cc1ccco1)oc1ccccc12` gave NSD2 HMT inh -4, NPR1 activator -1 and NPR2 activator -10.
For O=C1C[C@H](c2ccc3ccccc3c2)N=C2N1/C(=C\c1ccccc1)[C@@H](c1ccccc1C(F)(F)F)N2Cc1ccc2c(c1)OCO2 the results were NSD2 HMT inh -3, NPR1 activator -1 and NPR2 activator 6.
`Cc1c(Cc2ccccc2)c(=O)oc2c(O)c(O)ccc12` gave NSD2 HMT inh 61*, NPR1 activator 8, Rce1 inhib inactive, NPR2 activator -9, V-ATPase pH 0 and AlphaScreen art -12%.
CCOc1ccc(OCCC(=O)OCC(=O)NC(C)c2ccccc2)cc1 (stereo not given) was read as NSD2 HMT inh 6, Efflux pump inh 0, NPR1 activator 0, Rce1 inhib inactive, NPR2 activator 0 and V-ATPase pH 13.
For CCN(CC)CCCNC(=O)c1cc2c(Cl)nc3ccccc3c2s1 the results were NSD2 HMT inh 80*, Efflux pump inh 0, NPR1 activator 12, Rce1 inhib inactive, NPR2 activator -3, V-ATPase pH -1 and AlphaScreen art -4%.
Screening CCN(CC)CCOc1ccc(C=NNc2nc3c([nH]2)c(=O)n(C)c(=O)n3C)cc1 returned NSD2 HMT inh 51*, NPR1 activator -25, NPR2 activator -14, V-ATPase pH 1 and AlphaScreen art -4%.
For Cc1ccccc1NC(=O)OC1CCC12CCCCC2 (stereo not given) the results were NPR1 activator 2 and NPR2 activator 0.
CN1CCN(c2ccc(NC(=O)COc3ccc4ccccc4c3)cc2)CC1 was read as NSD2 HMT inh 125*, Efflux pump inh 0, NPR1 activator 3, Rce1 inhib inactive, NPR2 activator 4, V-ATPase pH -5 and AlphaScreen art -1%.
For CC1CCCN(S(=O)(=O)c2ccc(NC(=O)CN3CCN(C)CC3)cc2)C1 (stereo not given) the results were NSD2 HMT inh 90*, Efflux pump inh 0, NPR1 activator 5, Rce1 inhib inactive, NPR2 activator -3, V-ATPase pH 0 and AlphaScreen art 0%.
Screening O=C(COC(=O)c1cccc(S(=O)(=O)N2CCOCC2)c1)Nc1ccc2c(c1)OCO2 returned NSD2 HMT inh 1, Efflux pump inh 0, NPR1 activator -3, Rce1 inhib inactive, NPR2 activator 2 and V-ATPase pH -1.
C=Cc1ccc(C(=O)Nc2nnc(-c3cccnc3)s2)cc1 was read as NSD2 HMT inh -1, NPR1 activator 1 and NPR2 activator -5.
For O=C(COc1ccc(S(=O)(=O)N2CCCC2)cc1)NCc1ccco1 the results were Efflux pump inh 0, Rce1 inhib inactive and V-ATPase pH 2.
`COc1cccc(CNC(=O)CCCN2C(=O)COc3ccc(C)cc32)c1OC` gave NSD2 HMT inh -2, NPR1 activator -3 and NPR2 activator -10.
`COc1cc(/C=C2\SC(=S)N(Nc3ccccc3)C2=O)ccc1O` gave NSD2 HMT inh 21, Efflux pump inh 0, NPR1 activator 1, Rce1 inhib inactive, NPR2 activator -7 and V-ATPase pH -7.
`Cc1cccnc1NC(=O)c1ccc(S(=O)(=O)N2CC(C)OC(C)C2)cc1` (stereo not given) gave NSD2 HMT inh 50*, Efflux pump inh 0, NPR1 activator 4, Rce1 inhib inactive, NPR2 activator 2, V-ATPase pH -3 and AlphaScreen art -1%.
